Experimental data taken from PubChem BioAssay (EPA / NIEHS).
Calls of active or inactive are those of the source. How the source made its calls: active means hit-call score of the fitted dose curve at least 0.9, where 1 is the maximum; inactive means score below 0.9.

Assays:
[1] = ATG_GRE_CIS: Attagene CIS-FACTORIAL HepG2 Assay for human Glucocorticoid Response Elements (GRE) (AID 2282947); conditions: HepG2 GRE cis-reporter, Attagene multiplex mRNA; actives raise or lower the signal
Procedure, shortened: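 Cells (HepG2) bearing transfected cis-promoter reporter transcription units were treated with chemical for 24 hours. Reporter mRNA was measured via RT-PCR with capillary electrophoresis, and activity was fitted in both directions relative to DMSO.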

[2] = ATG_ISRE_CIS: Attagene CIS-FACTORIAL HepG2 Assay for human Interferon Regulatory Factor 1 (IRF1) binding to an Interferon-Stimulated Response Element (ISRE) (AID 2282948); conditions: HepG2 ISRE cis-reporter (Attagene), mRNA transcription readout; actives raise or lower the signal
Procedure, shortened: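 Endogenous transcription factor activity read as reporter transcript abundance via RT-PCR and capillary electrophoresis. HepG2 cells transiently transfected, 24 h chemical exposure. Gain or loss fitted against DMSO baseline.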

[3] = ATG_M_32_CIS: Attagene CIS-FACTORIAL HepG2 Assay for M32 Transcription Factor (Internal Marker) (AID 2282949); conditions: HepG2 Attagene cis-factorial M32 reporter, mRNA; actives raise or lower the signal;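 further: background control marker of the multiplexed CIS panel rather than a real target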
Procedure, shortened: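 HepG2 transfectants (cis-regulated reporter transcription units) dosed 24 h. Reporter mRNA by RT-PCR plus CE, analysed as gain or loss relative to DMSO.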

[4] = ATG_M_06_CIS: Attagene CIS-FACTORIAL HepG2 Assay for M06 Transcription Factor (Internal Marker) (AID 2282950); conditions: HepG2 Attagene CIS-FACTORIAL M06 internal marker reporter; actives raise or lower the signal
Procedure, shortened: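 Steps: transfect HepG2 with multiplexed cis-element reporter constructs; dose chemical 24 h; extract RNA with DNase treatment; reverse-transcribe, PCR-amplify, 6-FAM label, HpaI digest; separate fragments by capillary electrophoresis. Activity fitted both directions versus DMSO.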

[5] = biological target: Hepatocyte nuclear factor 6 (Homo sapiens) (UniProt Q9UBC0); assay: ATG_HNF6_CIS: Attagene CIS-FACTORIAL HepG2 Assay for human Hepatocyte Nuclear Factor 6 (HNF6) (AID 2282952); conditions: HepG2 Attagene cis-factorial HNF6 reporter transcription; actives raise or lower the signal
Procedure, shortened: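 Endogenous transcription factor activity in human HepG2 liver cells was captured through cis-regulated reporter constructs. After 24 h treatment, reporter mRNA was measured by RT-PCR with capillary electrophoresis, and activity was fitted in both directions relative to DMSO.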

[6] = biological target: Heat shock factor protein 1 (Homo sapiens) (UniProt Q00613); assay: ATG_HSE_CIS: Attagene CIS-FACTORIAL HepG2 Assay for human Heat Shock Transcription Factor 1 (HSE) (AID 2282953); conditions: HepG2 HSE cis-reporter, Attagene RNA transcription; actives raise or lower the signal
Procedure, shortened: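 Cells were transfected with cis-element-driven reporter constructs, dosed for 24 h, then total RNA was reverse-transcribed and reporter cDNA amplified, FAM-labelled and digested with HpaI. Fragments were resolved by capillary electrophoresis; gain or loss was fitted against DMSO.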

[7] = ATG_MRE_CIS: Attagene CIS-FACTORIAL HepG2 Assay for human Metal Responsive Element (MRE) (AID 2282954); conditions: HepG2 MRE cis-reporter transcription, Attagene multiplex; actives raise or lower the signal
Procedure, shortened: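 Cells were transfected with cis-promoter reporter transcription units, then dosed for 24 h. RNA was reverse-transcribed, amplified, fluorescently labelled and resolved by capillary electrophoresis, and activity was fitted in both directions relative to DMSO.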

[8] = ATG_PBREM_CIS: Attagene CIS-FACTORIAL HepG2 Assay for human Phenobarbital-responsive Enhancer Module (PBREM) (AID 2282955); conditions: HepG2 PBREM cis-reporter, Attagene multiplexed transcription; actives raise or lower the signal
Procedure, shortened: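 HepG2, transient MRTU transfection, 24 h dosing; RNA → oligo(dT) RT → PCR → 6-FAM extension → HpaI → CE. Bidirectional fit vs DMSO.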

[9] = biological target: Paired box protein Pax-6 (Homo sapiens) (UniProt P26367); assay: ATG_Pax6_CIS: Attagene CIS-FACTORIAL HepG2 Assay for human Paired Box 6 (PAX6) (AID 2282956); conditions: HepG2 CIS-FACTORIAL PAX6 reporter transcription, RNA readout; actives raise or lower the signal
Procedure, shortened: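 Read-out is reporter transcript level, measured by RT-PCR with fluorescent primer extension and capillary electrophoresis after 24 h dosing of transfected HepG2 cells. Activity in either direction fitted relative to DMSO control.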

[10] = ATG_PXRE_CIS: Attagene CIS-FACTORIAL HepG2 Assay for human Pregnane X Receptor Element (PXRE) (AID 2282957); conditions: HepG2 Attagene CIS-FACTORIAL PXRE reporter, mRNA; actives raise or lower the signal
Procedure, shortened: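 Endogenous transcription factor activity in HepG2 was gauged through induction of reporter mRNA driven by a cis-regulating promoter element, sampled 24 h post-treatment. Activity was fitted in both directions against DMSO negative control.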

[11] = ATG_RORE_CIS: Attagene CIS-FACTORIAL HepG2 Assay for human RAR-related Orphan Receptor Element (RORE) (AID 2282959); conditions: HepG2 Attagene cis-factorial RORE reporter, mRNA; actives raise or lower the signal
Procedure, shortened: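 Multiplexed reporter assay measuring mRNA induction from a cis promoter element in transiently transfected HepG2 cells after 24 h treatment. Detection via RT-PCR and capillary electrophoresis fluorescence; DMSO serves as baseline.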

[12] = ATG_Sox_CIS: Attagene CIS-FACTORIAL HepG2 Assay for human SRY-box transcription factor (SOX) (AID 2282960); conditions: HepG2 Attagene cis-factorial SOX reporter, mRNA; actives raise or lower the signal
Procedure, shortened: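 Cells were transfected with reporter constructs under cis-regulatory promoters, then exposed to chemicals for 24 h. Reporter transcripts were quantified by fluorescence after RT-PCR and capillary electrophoresis; activity was fitted in both directions against DMSO.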

[13] = biological target: Transcription factor Sp1 (Homo sapiens) (UniProt P08047); assay: ATG_Sp1_CIS: Attagene CIS-FACTORIAL HepG2 Assay for human Specificity Protein 1 (Sp1) (AID 2282961); conditions: HepG2 Sp1 cis-reporter transcription, actives raise or lower the signal
Procedure, shortened: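 Measures mRNA induction of an Sp1-linked reporter in HepG2 cells 24 h post-dosing. Multiplexed reporters read by RT-PCR and capillary electrophoresis; DMSO serves as negative control and baseline.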

[14] = ATG_SREBP_CIS: Attagene CIS-FACTORIAL HepG2 Assay for human Sterol Regulatory Element Binding (SREBP) (AID 2282962); conditions: HepG2 Attagene cis-factorial SREBP reporter, mRNA; actives raise or lower the signal
Procedure, shortened: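 Endogenous SREBP activity read as cis-element-driven reporter transcript in transiently transfected HepG2, 24 h post-dosing; quantified via RT-PCR plus capillary electrophoresis of fluorescent fragments. Gain or loss of signal fitted relative to DMSO baseline.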

[15] = biological target: Signal transducer and activator of transcription 3 (Homo sapiens) (UniProt P40763); assay: ATG_STAT3_CIS: Attagene CIS-FACTORIAL HepG2 Assay for human Signal Transducer and Activator of Transcription 3 (STAT3) (AID 2282963); conditions: HepG2, Attagene cis-factorial STAT3 reporter transcription; actives raise or lower the signal
Procedure, shortened: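 HepG2, MRTU-transfected, 24 h dosing. RNA → RT → PCR → FAM label → HpaI → CE. Bidirectional fit vs DMSO.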

[16] = ATG_TA_CIS: Attagene CIS-FACTORIAL HepG2 Assay for human TA Basal Promoter (AID 2282964); conditions: HepG2 Attagene CIS-factorial TA basal promoter reporter; actives raise or lower the signal
Procedure, shortened: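 Steps: transfect HepG2 with MRTUs; dose 24 h; isolate RNA, DNase-treat, reverse-transcribe; PCR and FAM-label reporter cDNA; digest with HpaI 2h at 37 C; run capillary electrophoresis. Activity fitted both directions against DMSO.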

[17] = ATG_TCF_b_cat_CIS: Attagene CIS-FACTORIAL HepG2 Assay for human T-Cell-Factor with beta-catenin (TCF/b-cat) (AID 2282965); conditions: HepG2 TCF/beta-catenin cis-reporter transcription, actives raise or lower the signal
Procedure, shortened: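 Using capillary electrophoresis as the read-out, labelled reporter cDNA fragments from transiently transfected HepG2 were sized and quantified. Exposure lasted 24 hours; activity in either direction was referenced to DMSO.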

[18] = biological target: Hypoxia-inducible factor 1-alpha (Homo sapiens) (UniProt Q16665); assay: ATG_HIF1a_CIS: Attagene CIS-FACTORIAL HepG2 Assay for human Hypoxia Inducible Factor 1 (HIF1A) (AID 2282951); conditions: HepG2 Attagene cis-factorial HIF1a reporter transcription; actives raise or lower the signal
Procedure, shortened: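 HepG2, transient cis-reporter library, 24 h dosing. RNA → RT (oligo dT) → PCR → 6-FAM primer extension → HpaI → CE. Bidirectional curve fit vs DMSO.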

[19] = ATG_PPRE_CIS: Attagene CIS-FACTORIAL HepG2 Assay for human Peroxisome Proliferator-activated Response Element (PPRE) (AID 2282958); conditions: HepG2 PPRE cis-element reporter, Attagene transcription factor profiling; actives raise or lower the signal
Procedure, shortened: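 Transcript-level reporter induction in transfected HepG2 cells after 24 h chemical exposure, quantified by fluorescence from RT-PCR products separated by capillary electrophoresis.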

Measured: outcome

Chain of Hepatocyte nuclear factor 6 (Homo sapiens) (Q9UBC0 whole entry, looked up): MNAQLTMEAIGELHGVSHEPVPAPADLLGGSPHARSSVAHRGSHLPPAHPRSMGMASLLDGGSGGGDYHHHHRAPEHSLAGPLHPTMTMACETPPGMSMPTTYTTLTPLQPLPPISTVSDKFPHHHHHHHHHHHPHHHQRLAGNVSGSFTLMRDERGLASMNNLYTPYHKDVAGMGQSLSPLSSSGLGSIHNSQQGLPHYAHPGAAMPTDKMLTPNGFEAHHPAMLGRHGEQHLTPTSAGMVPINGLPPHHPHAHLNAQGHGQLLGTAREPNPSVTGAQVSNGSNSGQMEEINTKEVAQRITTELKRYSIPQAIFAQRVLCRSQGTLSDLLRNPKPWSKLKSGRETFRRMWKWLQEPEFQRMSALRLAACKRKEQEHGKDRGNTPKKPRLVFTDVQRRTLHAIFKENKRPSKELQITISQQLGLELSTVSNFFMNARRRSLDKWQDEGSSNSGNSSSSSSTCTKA
Chain of Heat shock factor protein 1 (Homo sapiens) (Q00613 whole entry, looked up, the tested form may be a part): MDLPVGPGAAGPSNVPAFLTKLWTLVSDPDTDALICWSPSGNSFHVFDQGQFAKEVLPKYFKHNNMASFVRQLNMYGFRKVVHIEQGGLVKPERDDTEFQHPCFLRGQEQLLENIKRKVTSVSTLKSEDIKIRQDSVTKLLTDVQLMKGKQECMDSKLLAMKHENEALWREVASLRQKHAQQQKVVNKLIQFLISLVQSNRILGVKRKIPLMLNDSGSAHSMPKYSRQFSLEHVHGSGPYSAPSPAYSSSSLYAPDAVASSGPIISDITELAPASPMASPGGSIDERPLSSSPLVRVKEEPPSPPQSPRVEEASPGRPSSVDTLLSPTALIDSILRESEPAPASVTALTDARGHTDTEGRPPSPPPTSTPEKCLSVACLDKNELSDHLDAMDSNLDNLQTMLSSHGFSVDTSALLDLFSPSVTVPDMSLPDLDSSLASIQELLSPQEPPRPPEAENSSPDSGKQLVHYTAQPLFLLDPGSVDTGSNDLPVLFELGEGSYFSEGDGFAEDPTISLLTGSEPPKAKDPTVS
Chain of Transcription factor Sp1 (Homo sapiens) (P08047 whole entry, looked up): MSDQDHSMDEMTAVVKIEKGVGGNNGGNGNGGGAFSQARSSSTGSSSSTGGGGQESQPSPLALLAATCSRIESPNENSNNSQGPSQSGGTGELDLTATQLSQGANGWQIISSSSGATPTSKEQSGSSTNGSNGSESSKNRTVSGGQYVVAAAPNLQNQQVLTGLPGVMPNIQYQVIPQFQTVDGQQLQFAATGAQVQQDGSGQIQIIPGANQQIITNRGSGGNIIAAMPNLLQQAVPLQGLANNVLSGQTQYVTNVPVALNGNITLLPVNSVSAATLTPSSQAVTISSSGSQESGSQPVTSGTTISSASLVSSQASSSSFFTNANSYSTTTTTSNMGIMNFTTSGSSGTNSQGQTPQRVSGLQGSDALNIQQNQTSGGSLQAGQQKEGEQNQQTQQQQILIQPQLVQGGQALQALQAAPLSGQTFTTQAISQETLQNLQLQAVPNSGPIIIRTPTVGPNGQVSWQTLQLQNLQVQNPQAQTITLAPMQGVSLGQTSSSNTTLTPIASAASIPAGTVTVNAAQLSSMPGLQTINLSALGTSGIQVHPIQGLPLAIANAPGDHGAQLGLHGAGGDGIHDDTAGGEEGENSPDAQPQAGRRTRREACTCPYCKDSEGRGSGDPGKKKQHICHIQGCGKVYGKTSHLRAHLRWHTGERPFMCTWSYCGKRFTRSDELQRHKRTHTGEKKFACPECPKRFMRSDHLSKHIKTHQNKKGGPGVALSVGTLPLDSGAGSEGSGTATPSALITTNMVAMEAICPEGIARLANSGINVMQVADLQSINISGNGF
Chain of Paired box protein Pax-6 (Homo sapiens) (P26367 whole entry, looked up): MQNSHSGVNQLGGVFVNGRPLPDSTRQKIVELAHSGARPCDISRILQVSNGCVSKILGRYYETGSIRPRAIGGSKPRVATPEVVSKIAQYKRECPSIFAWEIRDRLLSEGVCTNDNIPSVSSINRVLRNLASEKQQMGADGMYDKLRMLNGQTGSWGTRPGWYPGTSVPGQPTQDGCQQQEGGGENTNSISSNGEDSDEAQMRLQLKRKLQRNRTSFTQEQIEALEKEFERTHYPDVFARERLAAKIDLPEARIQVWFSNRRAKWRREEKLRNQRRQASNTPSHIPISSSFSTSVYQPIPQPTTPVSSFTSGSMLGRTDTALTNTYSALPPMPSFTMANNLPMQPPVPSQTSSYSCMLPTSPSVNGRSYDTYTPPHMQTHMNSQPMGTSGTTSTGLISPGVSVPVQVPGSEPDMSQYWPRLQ
Chain of Hypoxia-inducible factor 1-alpha (Homo sapiens) (Q16665 whole entry, looked up): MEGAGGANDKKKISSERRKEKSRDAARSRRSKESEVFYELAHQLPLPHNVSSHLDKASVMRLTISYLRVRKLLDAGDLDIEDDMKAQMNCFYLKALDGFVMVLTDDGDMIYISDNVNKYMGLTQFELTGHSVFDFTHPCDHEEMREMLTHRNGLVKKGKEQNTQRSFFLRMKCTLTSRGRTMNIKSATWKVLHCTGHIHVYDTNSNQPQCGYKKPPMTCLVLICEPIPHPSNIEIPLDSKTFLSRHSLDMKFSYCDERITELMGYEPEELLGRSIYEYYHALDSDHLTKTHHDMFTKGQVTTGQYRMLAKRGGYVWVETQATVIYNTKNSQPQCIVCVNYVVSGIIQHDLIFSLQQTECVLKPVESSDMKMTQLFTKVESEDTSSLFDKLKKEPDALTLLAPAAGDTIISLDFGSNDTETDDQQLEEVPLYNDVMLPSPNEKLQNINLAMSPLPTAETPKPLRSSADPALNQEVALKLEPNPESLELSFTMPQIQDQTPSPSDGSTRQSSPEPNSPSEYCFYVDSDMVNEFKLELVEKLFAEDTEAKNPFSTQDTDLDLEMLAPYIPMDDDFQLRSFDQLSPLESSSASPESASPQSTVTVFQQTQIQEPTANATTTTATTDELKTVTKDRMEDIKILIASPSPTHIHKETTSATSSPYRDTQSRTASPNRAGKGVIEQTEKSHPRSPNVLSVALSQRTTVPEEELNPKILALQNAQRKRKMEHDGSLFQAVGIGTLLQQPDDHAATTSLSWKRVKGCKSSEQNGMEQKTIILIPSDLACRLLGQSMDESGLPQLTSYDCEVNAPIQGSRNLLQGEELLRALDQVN
Chain of Signal transducer and activator of transcription 3 (Homo sapiens) (P40763 whole entry, looked up): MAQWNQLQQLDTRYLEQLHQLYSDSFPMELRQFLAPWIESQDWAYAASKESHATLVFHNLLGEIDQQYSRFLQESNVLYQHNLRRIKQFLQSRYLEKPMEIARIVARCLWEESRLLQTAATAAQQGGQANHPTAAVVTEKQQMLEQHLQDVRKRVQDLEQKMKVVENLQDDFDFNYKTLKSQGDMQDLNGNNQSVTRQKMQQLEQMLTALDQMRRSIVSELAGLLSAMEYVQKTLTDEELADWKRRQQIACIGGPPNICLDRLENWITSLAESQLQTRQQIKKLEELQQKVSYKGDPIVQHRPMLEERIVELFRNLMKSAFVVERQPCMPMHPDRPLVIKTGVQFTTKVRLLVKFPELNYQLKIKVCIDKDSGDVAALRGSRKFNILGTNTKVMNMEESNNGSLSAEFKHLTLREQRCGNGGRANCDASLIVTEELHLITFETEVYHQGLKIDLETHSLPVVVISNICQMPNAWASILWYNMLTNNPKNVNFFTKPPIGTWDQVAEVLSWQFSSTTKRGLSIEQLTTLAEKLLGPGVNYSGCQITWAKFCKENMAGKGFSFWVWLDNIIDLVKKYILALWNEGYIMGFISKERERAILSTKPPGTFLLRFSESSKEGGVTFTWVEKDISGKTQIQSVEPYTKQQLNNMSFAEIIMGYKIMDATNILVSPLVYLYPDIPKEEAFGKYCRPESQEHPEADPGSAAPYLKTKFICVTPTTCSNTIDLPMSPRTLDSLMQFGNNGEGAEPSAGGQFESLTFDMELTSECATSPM

CC1=NN(c2ccc(S(=O)(=O)O)cc2)C(=O)C1
not listed: [18] | [19]
inactive: all other assays above

C=C1C[C@]23C[C@@]1(O)CC[C@H]2[C@@]12C=C[C@H](O)[C@@](C)(C(=O)O1)[C@H]2[C@@H]3C(=O)O
not listed: [6] | [19]
inactive: all other assays above

CC(C)OCCO
not listed: [3] | [8] | [19]
inactive: all other assays above

O=c1[nH]c(=O)c2cn[nH]c2[nH]1
not listed: [4] | [5] | [9] | [15] | [16]
inactive: all other assays above

CCCSc1ccc2nc(NC(=O)OC)[nH]c2c1
not listed: [9] | [15] | [18]
inactive: all other assays above

Cc1ccc(OC(=O)c2ccccc2O)cc1
not listed: [17] | [18]
inactive: all other assays above

COC(CC(C)CCCC(C)(C)O)OC (centres undefined)
not listed: [4] | [18]
inactive: all other assays above
